We go through one compound from PubChem BioAssay AID652015 (National Center for Advancing Translational Sciences (NCATS), 2013).

Inconclusive results are not listed. Calls of active or inactive are those of the source. Calls follow the shape of the dose curve; as a rule, active = well fitted inhibition curve with a large enough effect; inconclusive = small, poorly fitted or top-dose-only effect; inactive = no such curve, though single readings can be large or run the other way.

The target of the assay is Coelenterazine h 2-monooxygenase (Renilla reniformis) (UniProt P27652). Kind of assay: qHTS Assay for Inhibitors of Sea Pansy Luciferase from the GSK Published Protein Kinase Inhibitor Set. From the text: FLuc (firefly luciferase) is the prototypical bioluminescent reporter gene from Photinus pyralis.[1] The enzyme catalyzes the oxidation luciferin via luciferin-AMP to produce light. FLuc is used in cell-based reporter gene-based assays for screening small molecule chemical libraries. However, small molecule luciferase inhibitors present in most large chemical libraries are often enriched in the output of high throughput screens using this reporter sometimes complicating interpretation and candidate selection.
RLuc is a bioluminescent reporter gene luciferase from Renilla reniformis, also known as the sea pansy. RLuc uses the luciferin substrate coelenterazine. […]
Three microliters containing renilla luciferase substrate in buffer (final concentrations: 50mM Tris acetate, pH 7.5, 100uM NaCl, 0.01% Tween-20, 0.05% BSA, 5uM coelenterazine h) are dispensed into each well of a Greiner white, solid-bottom 1536-well format plate using a flying reagent dispenser (FRD). These assay plates were then treated with 23nL of compound or DMSO using a Kalypsys pin tool, which allows for delivery of a 7-point interplate titration of each compound to the assay plate (quantitative HTS), with final compound concentrations ranging from approximately 60uM to 300pM. […] Luciferase activity was then measured using an Envision plate reader (PerkinElmer), with an average incubation time of 2 min.
Background: Quantitative high-throughput screening tests each substance at several concentrations.

Coelenterazine h 2-monooxygenase (Renilla reniformis), sequence (P27652 whole entry, looked up): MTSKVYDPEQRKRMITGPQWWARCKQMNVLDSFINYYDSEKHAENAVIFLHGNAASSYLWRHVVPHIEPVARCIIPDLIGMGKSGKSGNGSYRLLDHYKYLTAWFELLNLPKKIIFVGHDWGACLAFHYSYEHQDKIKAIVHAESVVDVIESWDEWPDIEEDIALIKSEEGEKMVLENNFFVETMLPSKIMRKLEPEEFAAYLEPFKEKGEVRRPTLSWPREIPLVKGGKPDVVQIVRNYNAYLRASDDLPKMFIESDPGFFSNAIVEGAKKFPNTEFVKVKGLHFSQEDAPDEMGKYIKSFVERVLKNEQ

As to `CNC(=O)Oc1cc(C)c(C=Cc2cncc(C(=O)NC)c2)c(C)c1`, the outcome was inactive.
